In PubChem BioAssay (NCATS) one finds activation and Potency data, which are given here for 39 molecules.

Structures are written as SMILES. Where “and” joins values, the source holds several entries; their conditions need not be identical. Equal entries are not always repeated. Records with an inconclusive call do not appear. A call without a number means that no potency is given here. A number with no mark means an inactive call. Calls of active or inactive are those of the source. Unless noted, calls come from the whole dose curve; as a rule, active = well fitted curve in the direction sought with a large enough effect; inconclusive = small, poorly fitted or top-dose-only effect, or another doubt; inactive = no such curve, though single readings can be large; an effect the other way counts as inactive or inconclusive.

For the first assay, the target named is Cellular tumor antigen p53 (Homo sapiens) (UniProt P04637). The assay is described as follows: Primary qHTS for small molecule compounds that upregulate eGFP-tagged delta133p53alpha (in N-terminal) cells. (AID 2060322). Note: nearly all actives have a fitted effect of over 75% in size. Particulars: NCI-H358 eGFP-delta133p53alpha fluorescence, 24 h; activation: stronger effect = higher value. The method in brief: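 NCI-H358 cells pre-induced 24 h with 10 ng/ml doxycycline to express N-terminal eGFP-delta133p53alpha, then dosed 24 h at 37C without doxycycline; fixed, Hoechst-stained, GFP intensity by laser scanning cytometry, normalized to DMSO (0%) and 57.5 uM 5-azacytidine (100%).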
Sequence of Cellular tumor antigen p53 (Homo sapiens) (P04637 whole entry, looked up): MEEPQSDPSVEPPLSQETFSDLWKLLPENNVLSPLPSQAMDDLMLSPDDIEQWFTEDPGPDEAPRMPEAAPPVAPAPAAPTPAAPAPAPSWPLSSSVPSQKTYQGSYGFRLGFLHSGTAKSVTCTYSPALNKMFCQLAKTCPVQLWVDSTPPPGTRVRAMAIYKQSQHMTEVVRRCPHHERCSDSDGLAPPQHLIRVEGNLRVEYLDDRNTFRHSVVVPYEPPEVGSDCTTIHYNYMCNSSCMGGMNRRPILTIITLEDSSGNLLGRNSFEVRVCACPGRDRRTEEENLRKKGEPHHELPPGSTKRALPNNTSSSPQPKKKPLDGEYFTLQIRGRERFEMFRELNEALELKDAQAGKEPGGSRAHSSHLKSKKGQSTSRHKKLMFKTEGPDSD
(Quantitative high-throughput screening tests each substance at several concentrations.)
Consider `Cc1c(N[C@@H](c2nnc(-c3ccc(C#N)cc3)o2)[C@H](C)O)ccc(C#N)c1Cl`, for which the activation is 21%.
Regarding `O=C(N1CCOCC1)N1CCN(c2ccc(Cl)cc2)CC1`, the activation was 10%.
Consider `COC(=O)[C@]12CCCC(C)(C)C1CCc1cc(C(C)C)c(O)c(O)c12` (stereo partly drawn), for which the activation is -23.7%.
Same read-out and setting: the result for `C1=C(c2cnc[nH]2)c2ccsc2CC1` reads -3.34%.

For a further assay, the target named is Aldehyde dehydrogenase, mitochondrial (Homo sapiens) (UniProt P05091). The assay is described as follows: qHTS for Inhibitors of the Aldehyde Dehydrogenase Family (ALDH2) Confirmatory screens (AID 2061303; active = well fitted inhibition curve with a large enough effect; title and protocol of this record describe different tests; note: nearly all actives have a fitted effect of over 45% in size; note: potency is the fitted concentration of half-maximal effect). Particulars: ALDH inhibition qHTS; series mostly up to 45.4 µM.
Consider `O=[N+]([O-])c1ccc2nc(N3CCNCC3)ccc2c1`, for which the Potency was 398 nM (active) and 2.51 µM (active).
In the case of `CCOC(=O)c1ncn2c1[C@@H]1CCCN1C(=O)c1cc(OC)ccc1-2`, the Potency result was “inactive”.
Take `N#Cc1ccc(N2CCN(C(=O)COc3ccc4[nH]cc(CCN)c4c3)CC2)cc1`: the Potency entry is “inactive”.
Consider `CCC1NC(=O)C2C(Cl)C(Cl)CN2C(=O)C(CC)NC(=O)CC(c2ccccc2)NC(=O)C(CO)NC1=O` (stereo not drawn), for which the Potency entry is “inactive”.
In the case of `CCc1[nH]c2ccc(OC)cc2c1CCN(C)C`, the Potency result is “inactive”.
For the molecule `Cc1c(N[C@@H](c2nnc(-c3ccc(C#N)cc3)o2)[C@H](C)O)ccc(C#N)c1Cl`, the Potency entry was “inactive”.

Tested on in the next assay: not listed separately
In words: qHTS for Inhibitors of the Aldehyde Dehydrogenase Family (ALDH1A2, ALDH1A3, ALDH2, ALDH3A1) (AID 2061307). For Potency: test system not described further here; potency is the fitted concentration of half-maximal effect. Note: nearly all actives have a fitted effect of over 50% in size. Particulars: ALDH inhibition qHTS; series mostly up to 50.3 µM.
On to `O=[N+]([O-])c1ccc2nc(N3CCNCC3)ccc2c1`, for which the Potency is 14.1 µM (active) and 12.6 µM (active).
With `O=[N+]([O-])c1cc(O)c(O)c([N+](=O)[O-])c1`, the Potency result was “inactive”.
Same read-out and setting: then `CCOC(=O)c1ncn2c1[C@@H]1CCCN1C(=O)c1cc(OC)ccc1-2`, with “inactive”.
Take `CC/C=C/C=C/C1(C)OC(OC)=C(C(=O)C2C(C)C(=O)c3cc(OC)c(O)c(O)c3C2(C)O)C1=O` (stereo not drawn): the Potency entry was “inactive”.
In the case of `COC1=C[C@@H]2[C@@H]3Cc4ccc(OC)c(O)c4[C@]2(CCN3C)CC1=O`, the Potency result was “inactive”.
For the molecule `CC(=O)O[C@H]1CC[C@@]2(CI)C(=CC[C@@H]3[C@@H]2CC[C@]2(C)C(=O)CC[C@@H]32)C1`, the Potency entry is “inactive”.
Still for that read-out and setting: then `COc1cc(N2CCN(C)CC2)ccc1N`, with “inactive”; and `COc1ccc2c(C(=O)c3ccc(Cl)cc3)c(C)n(CC(=O)O)c2c1`, with “inactive”.

The target of a further assay is Aldehyde dehydrogenase, mitochondrial (Homo sapiens) (UniProt P05091). The assay is described as follows: qHTS for Inhibitors of the Aldehyde Dehydrogenase Family (ALDH2) Primary screen (AID 2061308). Note: nearly all actives have a fitted effect of over 55% in size. Particulars: ALDH2 enzyme inhibition qHTS, 1536-well; series mostly up to 56 µM.
With `C#CC1(O)CCC2C3CCC4=CC(=O)CCC4=C3C=CC21C` (stereo not drawn), the Potency entry is “inactive”.
As for `C=CCN1CC[C@]23c4c5ccc(O)c4O[C@H]2[C@@H](O)CC[C@@]3(O)[C@H]1C5`, the Potency result is “inactive”.
On the same count and under the same terms, the result for `CC[C@@H]1C[C@H]2CC[C@H](O2)[C@H](C)C(=O)O[C@@H](C)C[C@@H]2CC[C@@H](O2)[C@@H](C)C(=O)O[C@H](CC)C[C@H]2CC[C@H](O2)[C@H](C)C(=O)O[C@@H](C)C[C@@H]2CC[C@@H](O2)[C@@H](C)C(=O)O1` reads “inactive”.
For `CC(=O)OC12C(O)C(C)C3(O)C4C=C(C)C(=O)C4CC(CO)=CC3C1C2(C)C` (stereo not drawn), the Potency result is “inactive”.
With `CN(C(=O)C(c1ccccc1)c1ccccc1)[C@H](CN1CC[C@H](O)C1)c1ccccc1`, the Potency result is “inactive”.
In the case of `N#C[C@@H](O[C@@H]1O[C@H](CO[C@@H]2O[C@H](CO)[C@@H](O)[C@H](O)[C@H]2O)[C@@H](O)[C@H](O)[C@H]1O)c1ccccc1`, the Potency entry was “inactive”.
For `N#Cc1ccccc1-c1cc(-c2ccccn2)cn(-c2ccccc2)c1=O`, the Potency entry is “inactive”.
As to `CC/C=C/C=C/C1(C)OC(OC)=C(C(=O)C2C(C)C(=O)c3cc(OC)c(O)c(O)c3C2(C)O)C1=O` (stereo not drawn), the Potency entry is “inactive”.
On the same count and under the same terms, then `CCN1C[C@]2(OC(=O)c3ccccc3NC(C)=O)CC[C@H](OC)[C@@]34[C@@H]2C[C@@H]([C@@H]13)[C@@]1(O)C[C@H](OC)[C@H]2C[C@@H]4[C@]1(O)[C@H]2OC`, with “inactive”; and `CN1CCCCC1Cn1cc(C(=O)c2cc([N+](=O)[O-])ccc2I)c2ccccc21` (stereo not drawn), with “inactive”.
As to `COc1cc2c(cc1O)C1(C)CCC(O)C(C)(C)C1CC2=O` (stereo not drawn), the Potency result was “inactive”.
Consider `CCCCCn1cc(C(=O)Oc2cccc3cccnc23)c2ccccc21`, for which the Potency entry is “inactive”.
As for `COC1=C[C@@H]2[C@@H]3Cc4ccc(OC)c(O)c4[C@]2(CCN3C)CC1=O`, the Potency result was “inactive”.
On to `CCCCCn1cc(C(=O)Cc2ccccc2OC)c2ccccc21`, for which the Potency result is “inactive”.
Still for that read-out and setting: then `N#Cc1ccc(N2CCN(C(=O)COc3ccc4[nH]cc(CCN)c4c3)CC2)cc1`, with “inactive”.
In the case of `C=CC(C)(C)c1[nH]c2c(CC=C(C)C)cc(CC=C(C)C)cc2c1C[C@@H]1NC(=O)[C@H](C)NC1=O`, the Potency entry was “inactive”.
Consider `CCC1NC(=O)C2C(Cl)C(Cl)CN2C(=O)C(CC)NC(=O)CC(c2ccccc2)NC(=O)C(CO)NC1=O` (stereo not drawn), for which the Potency entry was “inactive”.
In the case of `CCc1[nH]c2ccc(OC)cc2c1CCN(C)C`, the Potency entry is “inactive”.
Regarding `C1=C2CCCN[C@H]2[C@@H]2C[C@H]1[C@H]1CCCCN1C2`, the Potency result was “inactive”.
As to `C/C=C(/C)C1C=CC2CC(C)CC(C)C2C1/C(O)=C1\C(=O)NC(CC(C)(O)C(=O)O)C1=O` (stereo not drawn), the Potency result is “inactive”.
Same read-out and setting: the result for `OCCCCC#Cc1cncc(OC[C@@H]2CCN2)c1` reads “inactive”; that for `CN1[C@@H]2CC[C@H]1CC(OC(=O)C1C=Nc3ccccc31)C2` (stereo partly drawn), “inactive”; that for `COc1cc(N2CCN(C)CC2)ccc1N`, “inactive”.
As for `COc1cc2c(c(OC)c1OC)-c1ccc(SC)c(=O)cc1[C@@H](NC(C)=O)CC2`, the Potency result is “inactive”.
For `O=C(OC[C@H]1O[C@@H](Oc2ccc(O)cc2CO)[C@H](O)[C@@H](O)[C@@H]1O)c1ccccc1`, the Potency result is “inactive”.
Turning to `CS[C@]1(CO)C(=O)N2[C@H]3C(=CC=C[C@@H]3O)C[C@@]2(SC)C(=O)N1C`, the Potency entry was “inactive”.
With `CCCN1CCO[C@H]2c3cc(O)ccc3OC[C@@H]21`, the Potency result is “inactive”.
Take `CC1CCCC(O)CCC/C=C/c2cc(O)cc(O)c2C(=O)O1` (stereo not drawn): the Potency entry is “inactive”.
Regarding `CC1(C)C(=O)N(c2ccc(C#N)c(C(F)(F)F)c2)C(=S)N1c1ccc(C(N)=O)c(F)c1`, the Potency result was “inactive”.
In the case of `COc1ccc2c(C(=O)c3ccc(Cl)cc3)c(C)n(CC(=O)O)c2c1`, the Potency result is “inactive”.
Turning to `N#Cc1cn([C@@H]2O[C@H](CO)[C@H](O)[C@@H]2O)c2ncnc(N)c12`, the Potency result was “inactive”.
The same measure, in the same setting: the result for `Cc1c(N[C@@H](c2nnc(-c3ccc(C#N)cc3)o2)[C@H](C)O)ccc(C#N)c1Cl` reads “inactive”.
In the case of `O=C(N1CCOCC1)N1CCN(c2ccc(Cl)cc2)CC1`, the Potency result was “inactive”.
Regarding `COC(=O)[C@]12CCCC(C)(C)C1CCc1cc(C(C)C)c(O)c(O)c12` (stereo partly drawn), the Potency result was “inactive”.
Take `C1=C(c2cnc[nH]2)c2ccsc2CC1`: the Potency entry is “inactive”.
